Assay outcomes deposited in PubChem BioAssay by National Center for Advancing Translational Sciences (NCATS).
15-hLO-2 inh: qHTS Assay for Inhibitors of 15-hLO-2 (15-human lipoxygenase 2). Polyunsaturated fatty acid lipoxygenase ALOX15B (Homo sapiens), O15296. purified 15hLO-2, xylenol orange hydroperoxide absorbance. Potency, µM (highest dose often 57.1 µM), inactives show at the top dose activity change, negative = inhibition, usual class: inhibitors. actives 0.56% (n = 110,000). AID 881, 2007; further: potency means the concentration at half of the fitted maximal effect; nearly all actives have a fitted effect of over 60% in size
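Read-out: hydroperoxide product oxidises ferrous iron, measured as xylenol orange complex via the 573-to-405 nm absorbance ratio after 30 min. Reaction: 50 nM enzyme, 15 min compound preincubation, 45 uM arachidonic acid, 90 min RT, Hepes pH 7.5 with Triton X-100.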
12-hLO inh: qHTS Assay for Inhibitors of 12-hLO (12-human lipoxygenase). actives 0.12% (n = 150,000). purified 12-hLO, xylenol orange hydroperoxide absorbance. AID 1452, 2008. Potency, µM (highest dose often 57.1 µM), without a hit: at the top dose activity change, negative = inhibition, hits mostly inhibitors; further: potency means the concentration at half of the fitted maximal effect; nearly all actives have a fitted effect of over 55% in size
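Purified human 12hLO (150 nM final) was preincubated with compounds for 15 min at room temperature in 25 mM Hepes pH 7.0, 0.01% Triton X-100, then reacted with 40 uM arachidonic acid for 30 min. Hydroperoxide was detected with ferrous iron/xylenol orange.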
HPGD inh: qHTS Assay for Inhibitors of HPGD (15-Hydroxyprostaglandin Dehydrogenase) | 15-hydroxyprostaglandin dehydrogenase [NAD(+)] (Homo sapiens), P15428 | purified HPGD, NADH fluorescence kinetic, PGE2 substrate | Potency, µM, without a hit: at the top dose activity change, negative = inhibition, actives largely listed as inhibitors | actives 4.3% (n = 150,000) | AID 894, 2007; active means well fitted inhibition curve with a large enough effect, not every such curve was filed as active; inconclusive means small, poorly fitted or top-dose-only effect, or another doubt; inactive means no such curve, though single readings can be large or run the other way; further: potency means the concentration at half of the fitted maximal effect
Target sequence (P15428 whole entry, looked up): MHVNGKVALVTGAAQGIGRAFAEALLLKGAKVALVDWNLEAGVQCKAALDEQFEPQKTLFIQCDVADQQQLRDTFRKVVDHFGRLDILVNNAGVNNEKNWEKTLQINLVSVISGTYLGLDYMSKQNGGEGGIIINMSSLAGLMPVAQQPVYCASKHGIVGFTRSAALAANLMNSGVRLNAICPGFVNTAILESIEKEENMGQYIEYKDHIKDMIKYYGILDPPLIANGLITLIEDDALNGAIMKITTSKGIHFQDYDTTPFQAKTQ
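20 nM HPGD preincubated 15 min at room temperature with compound in 50 mM Tris-HCl pH 8, 0.01% Tween 20. Started with 1 mM NAD+ and 30 uM prostaglandin E2; NADH fluorescence (360/450 nm) read 5 times over 30-s intervals, last minus first.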
IMPase Li cell: qHTS Assay for Identifying the Cell-Membrane Permeable IMPase Inhibitors: Potentiation with Lithium; CHO-M1 cells, IP1 TR-FRET (IP-One), carbachol + lithium; Potency, µM (titrated, usually from 59.4 µM), for the others: at the highest dose activity, negative = IMPase inhibition, usual class: inhibitors; actives 0.35% (n = 210,000);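 further: IP1 builds up when IMPase is blocked and the TR-FRET signal falls; potency means the concentration at half of the fitted maximal effect; plate controls were basal vehicle for no effect and high inhibitor control for full effect; nearly all actives have a fitted effect of over 50% in size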
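CHO-M1, 2000 cells/well, 16–30 h culture; cpd + low Li+, 30 min 37C; lysis with d2-IP1/Eu-anti-IP1 Ab, 10 min RT; TR-FRET 665/620 ratio and 620 channel; AC50 via Hill.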
IMPase cell inh: qHTS Assay for Identifying the Cell-Membrane Permeable IMPase Inhibitors. 120,000 tested, under 10 active. Inositol monophosphatase 1 (Rattus norvegicus), P97697. CHO-M1 cells, IP1 accumulation, HTRF TR-FRET ratio. inhibition (IP1 accumulation), % at 46.1 µM. AID 901, 2007; active means well fitted curve in the direction sought with a large enough effect in the signal ratio, not every such curve was filed as active; inconclusive means small, poorly fitted or top-dose-only effect, or a change in a side signal; inactive means no such curve, though single readings can be large or run the other way; the % refers to the signal ratio;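 further: cells stimulated with carbachol in lithium chloride buffer; plate controls were DMSO basal wells for no effect and reference inhibitor wells for full effect; higher means more IMPase inhibition seen as more IP1 and lower FRET ratio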
Target sequence (P97697 whole entry, looked up): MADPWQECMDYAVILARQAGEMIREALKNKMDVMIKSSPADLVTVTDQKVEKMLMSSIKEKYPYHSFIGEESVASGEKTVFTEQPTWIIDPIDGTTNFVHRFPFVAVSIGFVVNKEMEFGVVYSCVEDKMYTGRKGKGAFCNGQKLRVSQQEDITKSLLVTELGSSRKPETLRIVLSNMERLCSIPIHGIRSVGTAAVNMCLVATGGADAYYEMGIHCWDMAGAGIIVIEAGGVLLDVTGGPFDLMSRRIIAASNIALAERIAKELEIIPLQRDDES
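Cellular IMPase inhibition is scored as a rise in cytosolic IP1, detected by competitive TR-FRET between d2-labelled IP1 and a europium anti-IP1 antibody. M1-expressing CHO cells were stimulated with carbachol for 30 min at 37C, with lithium (50 mM LiCl) present in the buffer.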
PNC inhibitor: High Content Assay for Compounds that inhibit the Assembly of the Perinucleolar Compartment | PC3M PTB-GFP, PNC prevalence imaging, 16 h; active compounds read low | activity change (PNC), negative = inhibition, % at 10 µM | actives 3.1% (n = 140,000) | AID 2417, 2010;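 active means readout at or below -70, meaning at least 70% loss of cells showing the perinucleolar compartment, a nuclear body marking cancer cells; inconclusive means readout between -30 and a set limit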;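 further: plate controls were DMSO wells for no effect and camptothecin positive control wells for full effect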
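Read-out is percentage of cells bearing a perinucleolar compartment, from automated 20x imaging of fixed, Hoechst-stained PC3M PTB-GFP cells. Cells were seeded 4 h, then exposed 16 h to compound (23 nl of library stock) in duplicate plates.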
Active calls of the source: *; ? = inconclusive; . = no result given; [ ] = remark or other dose. The list is not random: actives were taken first. Their share in the collection is about 5.4%. Unless noted, the call rests on the fitted dose curve; in most records, active means well fitted curve in the direction sought with a large enough effect; inconclusive means small, poorly fitted or top-dose-only effect, or another doubt; inactive means no such curve, though single readings can be large; an effect the other way counts as inactive or inconclusive. Unless noted, on the % scale 0 is the no-effect control and ±100 the full control effect.

SMILES | 15-hLO-2 inh | 12-hLO inh | HPGD inh | IMPase Li cell | IMPase cell inh | PNC inhibitor
Cc1ccccc1OCc1nc2ccccc2c(=O)n1/N=C/c1c[nH]c2ccccc12 | . | 2.3% | -3.4% | 11.0% | . | -123.3*
CC(C)C[C@@H](CC(=O)N[C@@H](CCCN)CC(=O)N[C@@H]1CCNC[C@H]1C(=O)N[C@H](CC(=O)N[C@@H](CCC(=O)O)CC(=O)O)CC(C)C)NC(=O)[C@@H]1CCCC[C@H]1N | . | 2.1% | -3.1% | 11.5% | . | .
O=C(C1CCC(CNS(=O)(=O)c2cccs2)CC1)N1CCCCC1 (centres undefined) | -8.6% | -2.2% | 3.16µM* | 20.5%[38.3 µM] | -7.0 | ?
COc1cc(OC)cc(C(=O)Nc2ccc3oc(-c4ccc(Cl)cc4)nc3c2)c1 | . | . | . | . | -14.1 | .
C=CCc1cccc2cc(C(=O)NC3=C(C#N)CCC3)c(=O)oc12 | 5.6%[11.4 µM] | -1.3% | -10.0% | 33.8%[38.3 µM] | 6.1[1.84 µM] | -124.4*
CC[C@H](C)[C@H](NC(=O)[C@H](CCCN=C(N)N)NC(=O)[C@H](CCCN=C(N)N)NC(=O)[C@H](CC(C)C)NC(=O)[C@H](Cc1ccccc1)NC(=O)CNC(=O)CN)C(=O)N[C@@H](CCCN=C(N)N)C(=O)N1CCC[C@H]1C(=O)N[C@@H](CCCCN)C(=O)N[C@@H](CC(C)C)C(=O)N[C@@H](CCCCN)C(=O)O | . | . | . | -0.9% | . | .
O=C1C[C@H]2OCC=C3CN4CC[C@@]5(C(=O)O)[C@H](N1)[C@H]2[C@H]3C[C@H]45 | -3.2%[11.4 µM] | -0.3%[11.4 µM] | . | . | . | .
CN(C)c1ccnc(-c2ccccc2C(F)(F)F)n1 | -0.2% | -6.7% | -3.7% | -2.7% | . | .
O=c1[nH]c(-c2ccccc2O)nc2ccccc12 | . | . | 2.82µM* | -3.6% | . | .
O=C1CCC(C(=O)NCc2cccnc2)N1 (centres undefined) | . | 0.6% | -9.4% | -2.8% | -3.7 | -100.0*
CCOC(=O)C1CCN(C(=O)COc2ccc(Cl)cc2C)CC1 | 3.8% | -10.8% | -8.5% | 41.2%[38.3 µM] | 7.1 | -86.8*
CC(Oc1ccc(Cl)cc1Cl)C(=O)NC1=NN(c2ccccc2)C(=O)C1 (centres undefined) | 7.94µM* | 8.91µM* | -6.3% | -7.5%[38.3 µM] | 3.6 | 1.3
O=C(NNC(=S)NCc1ccco1)c1cccs1 | . | 1.5% | . | . | -5.4 | 28.1
CSCCNC(=O)c1ccc(C(C)(C)C)cc1 | 7.6% | -1.7% | 14.1µM* | -1.8%[38.3 µM] | 2.1 | -22.3
COc1ccc(-c2ccc(Nc3ccc(C(=O)N4CCOCC4)cc3)nn2)cc1OC | . | 0.7% | 17.8µM* | 4.4% | 18.5 | -2.1
c1ccc(N2CCN(Cc3nnc(-c4ccc5c(c4)OCO5)o3)CC2)cc1 | . | . | . | . | -2.9 | .
COCCCNC(=O)CCCOc1ccccc1 | 5.8% | -3.9% | 14.1µM* | -6.7%[38.3 µM] | 5.1 | ?
O=Cc1sc(N2CCOCC2)nc1-c1ccccc1 | . | . | . | 14.1µM* | . | .
CN(C)CCCSc1ccccc1NC(=O)/C=C\c1ccccc1 | 16.9% | -1.2% | -11.8% | 15.7% | 1.4 | .
O=C(CS(=O)(=O)Cc1ccccc1)Nc1nc2c(s1)CCCC2 | -4.2% | -6.6% | -9.5% | 21.4%[38.3 µM] | 5.3 | ?
Cc1ccc(C2(C)NC(=O)N(CC(=O)NCCC3=CCCCC3)C2=O)cc1 (centres undefined) | 4.3% | -1.1% | -10.8% | 27.7%[38.3 µM] | -0.6 | 2.9
CCCn1c(N2CCN(CC(=O)NCc3cccs3)CC2)nc2ccccc21 | 10.7% | -7.1% | -9.8% | 3.4% | 9.2 | -86.9*
